PubChem BioAssay (NCATS)
Inconclusive results are not listed.

Test: qHTS for identification of novel therapeutic agents for treatment of microphthalmiaassociated transcription factor (MiT) renal cell carcinoma (RCC) (AID 1963991)
Settings: TFE3-RCC viability, CellTiter-Glo, 48 h; measured here: UOK145 Z-AUC; stronger effect = lower value
In short: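 Three TFE3-fusion RCC lines (UOK109, UOK124, UOK145), 500 cells/well in complete medium, were treated with MIPE 4.0 compounds for 48 hours at 37 C. Viability was by CellTiter-Glo luminescence, normalized to DMSO (100%) and empty wells (0%); curves fitted over 11 concentrations.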
In the case of `CC(C)OC(=O)[C@H](C)N[P@](=O)(OC[C@H]1O[C@@H](n2ccc(=O)[nH]c2=O)[C@](C)(F)[C@H]1O)Oc1ccccc1`, the z-score is reported as 0.519.
For `Cc1cn([C@@H]2O[C@H](CO)[C@@H](O)[C@H]2F)c(=O)[nH]c1=O`, the z-score was 0.494.
Compound `C=CC(=O)Nc1ccc2ncnc(Nc3ccc(OCc4cccc(F)c4)c(Cl)c3)c2c1` has a z-score of -1.72.
For `COc1ccc(C=Cc2cc(OC)c(OC)c(OC)c2)cc1NC(=O)[C@H](N)CO`, the z-score was -1.55.
For `CC(C)C[C@H](NC(=O)CNC(=O)c1cc(Cl)ccc1Cl)B1OC(=O)CC(CC(=O)O)(C(=O)O)O1` (some centres undefined), the z-score was -2.91.
With `C[C@@H]1[C@H](C)CC[C@]2(C(=O)O)CC[C@]3(C)C(=CC[C@@H]4[C@@]5(C)C[C@@H](O)[C@H](O)[C@@](C)(CO)[C@H]5CC[C@]43C)[C@@H]12` the z-score was 0.0304.
With `COC(=O)[C@@H]1CC2=CC(=O)CC[C@]2(C)[C@@]23O[C@@H]2C[C@@]2(C)[C@H](CC[C@@]24CCC(=O)O4)[C@@H]13` the z-score was 0.45.
`O=C(O)C(=O)Nc1cccc(C2=NN=N[N]2)c1` gave a z-score of 0.0651.
`C[N+]1(C)[C@@H]2C[C@@H](OC(=O)C(O)(c3cccs3)c3cccs3)C[C@H]1[C@@H]1O[C@@H]12` showed a z-score of 0.677.
In the case of `OCCN1C[C@H](O)[C@@H](O)[C@H](O)[C@@H]1CO`, the z-score is reported as 1.03.
With `CN[C@H](CC(C)C)C(=O)N[C@H]1C(=O)N[C@@H](CC(N)=O)C(=O)N[C@@H]2C(=O)N[C@H]3C(=O)N[C@H](C(=O)N[C@H](C(=O)O)c4cc(O)cc(O)c4-c4cc3ccc4O)[C@H](O)c3ccc(c(Cl)c3)Oc3cc2cc(c3O[C@@H]2O[C@H](CO)[C@@H](O)[C@H](O)[C@@H]2O[C@H]2C[C@](C)(N)[C@H](O)[C@H](C)O2)Oc2ccc(cc2Cl)[C@H]1O` the z-score was 0.133.
Compound `C=C1CCC2[C@](C)(CO)C(O)CC[C@]2(C)C1CC=C1C(=O)OCC1O` (some centres undefined) has a z-score of 1.09.
Compound `COC[C@H](NC(=O)c1cnc(C)s1)C(=O)N[C@@H](COC)C(=O)N[C@@H](Cc1ccccc1)C(=O)[C@@]1(C)CO1` has a z-score of -2.57.
For `C[C@H]1O[C@H](O[C@H]2[C@H](O)[C@@H](O)[C@@H](O[C@H]3[C@H](O)[C@@H](O)C(O)O[C@H]3CO)O[C@H]2CO)[C@H](O)[C@@H](O)[C@H]1N[C@H]1C=C(CO)[C@@H](O)[C@H](O)[C@@H]1O` (some centres undefined), the z-score was 1.64.
With `CNC(=O)Nc1ccc(-c2nc(N3CC4CCC(C3)O4)c3cnn(C4CCC5(CC4)OCCO5)c3n2)cc1` the z-score was -2.73.
Compound `C=C1C[C@@]2(O)O[C@@]3(C[C@H]2C(C)C)[C@H](C)CC[C@H]13` has a z-score of 0.0529.
With `CC(=O)OCC(=O)[C@@]12N=C(C)O[C@H]1C[C@H]1[C@@H]3CCC4=CC(=O)C=C[C@]4(C)[C@@H]3[C@@H](O)C[C@@]12C` the z-score was 2.44.
In the case of `CCCCCCCCCCCCCCCC(=O)OC[C@@H](NC(=O)C(Cl)Cl)[C@H](O)c1ccc([N+](=O)[O-])cc1`, the z-score is reported as 0.929.
Compound `COc1cc([C@@H]2c3cc4c(cc3[C@H](O)[C@H]3COC(=O)[C@@H]23)OCO4)cc(OC)c1OC` has a z-score of -1.2.
Compound `CC(=O)N[C@H]1[C@@H]([C@H](O)[C@H](O)CO)OC(C(=O)O)=C[C@@H]1N=C(N)N` has a z-score of 0.195.
In the case of `NC(=O)c1ncn([C@@H]2O[C@H](CO)[C@@H](O)[C@@H]2O)c1O`, the z-score is reported as 0.0692.
Work on `CS(=O)(=O)N1CCc2c(-c3cnc(N)nc3)nc(N3CCOCC3)nc21` yielded a z-score of -1.55.
With `Cc1onc(-c2ccccc2)c1C(=O)N[C@@H]1C(=O)N2[C@@H](C(=O)O)C(C)(C)S[C@@H]12` the z-score was 1.83.
With `COc1ccc(Nc2cc(-c3cnc(N)nc3)nc(N3CCOCC3)n2)cn1` the z-score was -2.08.
With `CCC[C@H]1C[C@H](C(=O)N[C@@H]([C@@H]2O[C@@H](SC)[C@@H](O)[C@@H](O)[C@@H]2O)[C@H](C)Cl)N(C)C1` the z-score was -0.0561.
For `CC(C)(O)[C@H]1CC[C@@](C)([C@H]2[C@@H](O)C[C@@]3(C)[C@@H]4C[C@H](O[C@@H]5O[C@H](CO)[C@@H](O)[C@H](O)[C@@H]5O)[C@H]5C(C)(C)[C@@H](O[C@@H]6OC[C@@H](O)[C@H](O)[C@@H]6O)CC[C@@]56C[C@@]46CC[C@]23C)O1`, the z-score was 0.699.
Work on `CC(C)(C)[C@H](NC(=O)c1ccc(N)c(Cl)c1)C(=O)N1CCC[C@@H]1C(=O)N[C@H](C#N)CC(=O)O` yielded a z-score of 2.13.
Work on `CC(=O)NC(CS)C(=O)O` (centres undefined) yielded a z-score of 0.159.
In the case of `N#CNC(=NCCCCCCOc1ccc(Cl)cc1)Nc1ccncc1`, the z-score is reported as -3.43.
For `Cc1ccc(O)c(C(CCN(C(C)C)C(C)C)c2ccccc2)c1` (centres undefined), the z-score was 0.77.
`CN1[C@H]2CC(OC(=O)[C@@H](CO)c3ccccc3)C[C@H]1[C@H]1O[C@H]12` (some centres undefined) gave a z-score of 0.977.
With `CC(C)N(CC[C@H](c1ccccc1)c1cc(CO)ccc1O)C(C)C` the z-score was 0.832.
For `CC[C@H]1OC(=O)[C@H](C)[C@@H](O[C@H]2C[C@@](C)(OC)[C@@H](O)[C@H](C)O2)[C@H](C)[C@@H](O[C@@H]2O[C@@H](C)C[C@H](N(C)C)[C@@H]2O)[C@](C)(O)C[C@@H](C)C(=O)[C@H](C)[C@@H](O)[C@]1(C)O`, the z-score was 0.443.
`CC(=O)O[C@H]1C[C@@H]2CC[C@H]3[C@H]4C[C@H]([N+]5(C)CCCCC5)[C@@H](OC(C)=O)[C@@]4(C)CC[C@@H]3[C@@]2(C)C[C@H]1N1CCCCC1` gave a z-score of -3.76.
